Screening results from PubChem BioAssay.
The full list was thinned out, with hits kept by preference.
ROC1-CUL1 inh – human ROC1-CUL1 E3 ligase inhibition; P62877+Q13616; actives 0.6% (n = 140,000); inhibition, % at 10 µM; in vitro K48 di-Ub FRET, acceptor:donor ratio, 45 min; AID 1347404; in the data active = inhibition above about 25%
Target sequence (P62877 whole entry, looked up): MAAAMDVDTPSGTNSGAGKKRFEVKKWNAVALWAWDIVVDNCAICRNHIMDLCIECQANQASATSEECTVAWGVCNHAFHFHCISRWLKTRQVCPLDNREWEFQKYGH
Target sequence (Q13616 whole entry, looked up): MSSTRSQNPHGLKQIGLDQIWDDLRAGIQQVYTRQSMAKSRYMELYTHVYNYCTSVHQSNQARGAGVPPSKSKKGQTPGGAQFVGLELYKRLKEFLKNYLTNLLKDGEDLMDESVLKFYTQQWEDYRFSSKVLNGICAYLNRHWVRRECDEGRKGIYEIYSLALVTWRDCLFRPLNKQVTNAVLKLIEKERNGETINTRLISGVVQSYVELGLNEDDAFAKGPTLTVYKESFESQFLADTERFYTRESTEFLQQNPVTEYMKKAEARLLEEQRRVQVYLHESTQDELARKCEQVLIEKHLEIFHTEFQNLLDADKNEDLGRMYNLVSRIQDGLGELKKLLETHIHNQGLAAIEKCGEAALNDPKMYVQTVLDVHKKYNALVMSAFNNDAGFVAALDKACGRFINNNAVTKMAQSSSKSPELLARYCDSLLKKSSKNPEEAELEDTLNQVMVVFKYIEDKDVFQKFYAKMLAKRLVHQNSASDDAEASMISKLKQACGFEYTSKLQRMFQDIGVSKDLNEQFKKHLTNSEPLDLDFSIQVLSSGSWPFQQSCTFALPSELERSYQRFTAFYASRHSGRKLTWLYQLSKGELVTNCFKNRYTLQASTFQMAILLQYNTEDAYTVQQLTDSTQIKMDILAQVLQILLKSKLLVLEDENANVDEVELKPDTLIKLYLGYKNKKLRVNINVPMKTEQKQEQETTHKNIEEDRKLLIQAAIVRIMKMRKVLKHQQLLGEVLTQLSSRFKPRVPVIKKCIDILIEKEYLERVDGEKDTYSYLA
Starred values were filed as active, the others as inactive.

SMILES | ROC1-CUL1 inh
O=C1C=C(c2ccccc2)OC(=O)C1 | 1
O=C(/C=C/c1ccco1)Nc1cccc(NC(=O)c2ccc(Cl)cc2Cl)c1 | 0
Cc1c(C)n(Cc2ccccc2)c2nc3ccccc3n2c1=O | -5
COc1ccc(NC(=O)c2ccc(Br)cc2)c(OC)c1 | 1
Cc1ccc(C2=C/C(=C\c3c(Cl)cccc3Cl)C(=O)O2)cc1 | 2
Cc1cccc2sc(NC(=O)C3CCCC3)nc12 | 2
COc1cccc(OCC(=O)N/N=C2\CCOc3c(C)cccc32)c1 | 0
COc1ccc(S(=O)(=O)N(CC(=O)NCCSc2ccccn2)c2cc(Cl)ccc2OC)cc1OC | 6
COC(=O)C1C2(C)N=c3s/c(=C\c4cc(Cl)cc(Cl)c4O)c(=O)n3C3c4ccccc4OC312 (stereo not drawn) | 41*
COc1ccc(C(=O)Nc2nc3c(s2)Cc2cc(OC)ccc2-3)cc1 | 40*
COc1cccc(C=C2C(=O)c3ccccc3C2=O)c1OC(C)C | -8
CN(C)c1cc(N/N=C/c2ccc(-c3ccc(C(=O)O)cc3)o2)nc(N(C)C)n1 | 62*
O=C(c1cn(Cc2cccc(C(F)(F)F)c2)nn1)N1CCOCC1 | -8
CSC1=N/C(=C\c2cc(Br)ccc2OCC(=O)O)C(=O)S1 | 50*
CCOC(=O)c1cnc(SC)nc1Oc1ccc2ccc(=O)oc2c1 | 15
Nc1ncc2c3c1c(=O)c1ccccc1n3CCC2 | 50*
COC(=O)c1sc(S(=O)(=O)Nc2ccccc2Cl)c(C(=O)OC)c1C | 23
CC(=O)NCc1ccc(OC(C)=O)c(OC(C)=O)c1 | 2
CSc1cc(-c2ccccc2)nc(N)n1 | 5
Cc1oc2cc(OCc3ccc(F)cc3)ccc2c(=O)c1-c1ccc2c(c1)OCCO2 | -6
Cc1ccc(S(=O)(=O)N2CCN(Cc3cc(C(C)(C)c4ccccc4)ccc3O)CC2)cc1 | -6
Cc1ccccc1NC(=O)C1C2c3ccccc3OC1(C)N=c1s/c(=C/c3cnn(C)c3C)c(=O)n12 (stereo not drawn) | -4
CCOC(=O)c1ccc(OC)cc1[N+](=O)[O-] | -14
CCOC(=O)C1=C(C)N=c2s/c(=C\c3ccc(I)cc3)c(=O)n2C1c1ccc(OC)cc1 (stereo not drawn) | -4
COc1cc(/C=C2\C(=O)NN(c3ccccc3)C2=O)cc(Br)c1OCc1ccc(C)cc1 | 8
COc1cccc(/C=C2/C(=O)NC(=O)N(c3cc(C)cc(C)c3)C2=O)c1O | 12
CC(=O)Oc1cccc(/C=C2/C(=O)NN(c3ccc(C)c(C)c3)C2=O)c1 | 2
